# Screening data as filed in PubChem.
# SMN2 splice up: qHTS Assay for Enhancers of SMN2 Splice Variant Expression; HEK293 SMN2-luciferase splicing reporter, luminescence, 30-36 h; Potency, µM (titrated, usually from 46.1 µM), without a hit: at the top dose activity change, positive = activation, usual class: activators; 210,000 tested, 2.8% active; AID 1458, 2008; also: % of control where 0% means no effect; nearly all actives have a fitted effect of over 55% in size
#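 qHTS luciferase splicing reporter: luminescence rises when SMN2 exon 7 is included in transfected HEK293 cells. Compound exposure lasted 30-36 h at 37C, with 4.5 mM final sodium butyrate as control, followed by a ONE-Glo read.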
# ELG1 genotoxic: qHTS screen for small molecules that induce genotoxicity in human embryonic kidney (HEK293T) cells expressing luciferase-tagged ELG1; 330,000 tested, 1.3% active; HEK293T ELG1-luciferase reporter, luminescence, 16 h; Potency, µM (series often up to 46 µM), for the others: at the top dose activity change, positive = activation, most hits filed as activators; also: % of control where 0% means no effect; nearly all actives have a fitted effect of over 60% in size
#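 After overnight (16 hr) compound treatment at 37 °C, ELG1-luciferase HEK293T cells were lysed with ONE-Glo; luminescence quantified 30 min later at room temperature.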
# FLuc counter: qHTS profiling assay for firefly luciferase inhibitor/activator using purifed enzyme and Km concentrations of substrates (counterscreen for miR-21 project); Luciferin 4-monooxygenase (Photinus pyralis), P08659; purified FLuc, Km substrates, luminescence inhibition; Potency, µM (top dose mostly 57.5 µM), for the others: top-dose activity change, negative = inhibition, actives largely listed as inhibitors; 360,000 tested, 6.9% active;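 also: plate controls were vehicle for no effect and reference inhibitor for full effect; nearly all actives have a fitted effect of over 55% in size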
# Target sequence (P08659 whole entry, looked up): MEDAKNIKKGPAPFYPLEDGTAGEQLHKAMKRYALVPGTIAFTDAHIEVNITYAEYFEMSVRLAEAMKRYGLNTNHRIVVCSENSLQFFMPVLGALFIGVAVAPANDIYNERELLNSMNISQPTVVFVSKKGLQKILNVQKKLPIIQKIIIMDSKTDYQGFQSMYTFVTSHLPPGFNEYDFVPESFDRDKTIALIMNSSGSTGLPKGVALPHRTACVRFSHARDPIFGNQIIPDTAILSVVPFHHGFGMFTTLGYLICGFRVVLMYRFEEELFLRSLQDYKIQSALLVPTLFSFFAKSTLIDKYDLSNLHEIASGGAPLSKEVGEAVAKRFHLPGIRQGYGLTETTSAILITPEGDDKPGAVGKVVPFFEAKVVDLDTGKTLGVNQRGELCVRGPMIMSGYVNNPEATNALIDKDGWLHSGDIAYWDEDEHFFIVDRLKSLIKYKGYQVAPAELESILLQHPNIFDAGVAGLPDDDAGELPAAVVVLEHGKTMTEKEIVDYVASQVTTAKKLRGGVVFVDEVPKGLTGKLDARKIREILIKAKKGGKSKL
#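 Purified P. pyralis luciferase, 10 nM final, with Km-level 10 uM D-luciferin and 10 uM ATP in 50 mM Tris acetate pH 7.5, 10 mM Mg acetate, 0.01% Tween-20, 0.05% BSA; 6-point qHTS titration about 60 µM downward; luminescence read.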
# Rab9 prom act: qHTS Assay for Rab9 Promoter Activators. Potency, µM (top dose mostly 9.22 µM), for inactives: at the top dose activation, negative = inhibition, most hits filed as activators. 320,000 tested, 2.8% active. Huh7 Rab9 promoter-luciferase reporter, luminescence, 24 h; also: % of control where 0% means no effect; nearly all actives have a fitted effect of over 60% in size
#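 Using Huh7 cells stably transfected with Rab9 promoter–luciferase, compounds were incubated 24 h at 37 °C, 5% CO2; luciferase luminescence was read 10 min after reagent addition.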
# uPA surface inh: qHTS for Inhibitors of Cell Surface uPA Generation; cell surface uPA generation assay, qHTS; Potency, µM (series often up to 38.3 µM), for inactives: at the top dose activity change, negative = inhibition, usual class: inhibitors; 330,000 tested, 0.31% active; active = well fitted inhibition curve with a large enough effect; inconclusive = small, poorly fitted or top-dose-only effect; inactive = no such curve, though single readings can be large or run the other way; tested in mouse RAW 264.7 cells; also: % is scaled to controls: 0 for no effect and ±100 for the full control effect; nearly all actives have a fitted effect of over 55% in size
# NPC1 prom act: qHTS Assay for NPC1 Promoter Activators; AID 485313, 2010; Huh7 NPC1 promoter luciferase reporter, 24 h; 320,000 tested, 2.4% active; Potency, µM (doses to about 9.22 µM), inactives show at the highest dose activation, hits mostly activators; also: % of control where 0% means no effect; nearly all actives have a fitted effect of over 60% in size
#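 Compounds in DMSO were transferred onto Huh7 NPC1-luciferase reporter cells pre-incubated 2 h; after 24 h at 37 °C, Amplite reagent was dispensed and luminescence recorded 10 min later.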
# Active calls of the source: *; ? = inconclusive; · = no result shown; [ ] = another dose, or the depositor's remark. Only some compounds are listed: those with a hit (about 7.3% of all), similar ones and a draw of the others. Unless noted, calls follow the shape of the dose curve; as a rule, active = well fitted curve in the direction sought with a large enough effect; inconclusive = small, poorly fitted or top-dose-only effect, or another doubt; inactive = no such curve, though single readings can be large; an effect the other way counts as inactive or inconclusive. Potency is read from the fitted curve at half-maximal effect.
SMILES,SMN2 splice up,ELG1 genotoxic,FLuc counter,Rab9 prom act,uPA surface inh,NPC1 prom act
C=CCOc1c(CNc2cccc(C(=O)O)c2)cccc1OC,?,?,15µM*,?,-4%,?
CC(=O)NCCOc1cccc(OCCNC(C)=O)c1,-14%,0%,2%,2%,-3%,-1%
CCOc1ccc(CSC2=NCCN2)cc1[N+](=O)[O-],14%,9%,-1%,-1%,-14%,10%
Cc1cc(C)cc(NC(=O)Nc2ccc3c(c2)CCC3)c1,·,14%,-20%,?,-3%,?
CCOc1ccc(-c2cc3c(=O)n(Cc4nc(-c5ccc(OC)cc5OC)oc4C)ccn3n2)cc1Cl,15%,·,-9%,·,·,·
O=C(Nc1cc2c(cc1C(=O)O)OCCCO2)c1ccc(F)cc1F,·,?,21µM*,24%,·,-42%
Fc1ccc(-c2nnc(-c3ccc(Cl)cc3Cl)o2)cc1,1µM*,1.6µM*,0.48µM*,0.32µM*,?,0.22µM*
CCOc1ccccc1NC(=O)CCc1c(C)nc2cc(-c3ccccc3)nn2c1C,-4%,·,-19%,·,·,·
COc1ccc(-c2cc(C(=O)Nc3cc(C)on3)no2)cc1,23%,17%,0%,?,-6%,19%
COCCn1c(=O)c(-c2ccc(OC)cc2)nc2cnc(Nc3cccc(OC)c3)nc21,3%,·,·,·,·,·
COC(=O)C1CCN(C(=O)c2oc3c(Cl)cc(C)cc3c2C)CC1,·,?,11µM*,0.63µM*,0%,0.79µM*
Cc1ccc(NC(=O)N2C(=O)C3(OCCO3)c3ccccc32)cc1,?,?,?,2µM*,-1%,3.2µM*
CCOC(=O)c1c(NC(=O)COc2cccc(C(F)(F)F)c2)sc2c1CCCCC2,-6%,·,-15%,·,·,·
O=C(O)c1ccc(N2Cc3ccccc3C2)cc1O,-6%,3%,24µM*,27%,-6%,21%
O=C(CSc1nnc(-c2ccccc2)o1)N1CCCCC1,·,?,15µM*,2.5µM*,-1%,2.8µM*
COCCN1Cc2cccc(C(=O)Nc3ccc4c(c3)OCCO4)c2C1=O,-19%,?,21µM*,0%,-5%,0%
Cc1cc(C(=O)Nc2cccc(F)c2)c2c(C)nn(-c3cccc(Cl)c3C)c2n1,·,·,-4%,·,·,·
C=CCNc1nc2c(c(=O)n(C)c(=O)n2C)n1Cc1ccc(F)cc1,-86%,21µM*,0%,-28%,?,-11%
Cc1c(C(=O)N2CCC(C)CC2)sc2ncn(CC(=O)N3CCC(C)CC3)c(=O)c12,·,0%,-2%,0%,1%,4%
O=C1c2ccccc2CCC12N=NCC2c1ccc(Br)cc1 (stereo not given),-18%,-8%,?,1%,3%,-1%
Cc1cccc(NC(=O)C2CCN(S(=O)(=O)c3ccc4c(c3)CCCC(=O)N4)CC2)c1,·,·,7%,·,·,·
O=C(Cc1ccc([N+](=O)[O-])cc1)N/N=C/c1cccnc1,·,·,·,·,13%,·
O=C(CSc1nnc2ccc3ccccc3n12)Nc1ccccc1Cl,·,·,17µM*,·,·,·
O=C(NC(=S)NCCN1CCOCC1)c1ccc(F)cc1,?,-1%,1%,-3%,1%,-1%
O=C(NCCCN1CCN(c2ccc(F)cc2)CC1)c1cc2c(Cl)nc3ccccc3c2s1,8%,·,0%,·,·,·
SMILES,SMN2 splice up,ELG1 genotoxic,FLuc counter,Rab9 prom act,uPA surface inh,NPC1 prom act
COc1ccc2nc(N(Cc3ccccc3)C(=O)CCNC(C)=O)sc2c1,·,?,19µM*,?,-8%,?
CC(=O)Nc1cc(C(=O)OCC(=O)c2ccc(C)cc2)ccc1C,?,?,6µM*,2.2µM*,-5%,4µM*
O=C(Cc1ccc(Cl)cc1)N/N=C1\CCCc2ccccc21,-21%,-4%,-3%,-6%,3%,-6%
COc1cccc(CSc2nc3ccccc3c3nc(CCn4c(C)nc5ccccc54)nn23)c1,·,·,0%,·,·,·
O=C(NCC1CCCCC1)c1nnc(C(=O)NCC2CCCCC2)c2c1[nH]c1ccccc12,-2%,·,·,·,·,·
CCCC(=O)N(Cc1cc(=O)[nH]c2ccccc12)c1cccc(C)c1,·,-1%,-1%,-1%,-3%,-6%
COc1ccccc1/C=N\N=C(\N)c1ccccn1,16µM*,?,6.7µM*,2.2µM*,-13%,?
NC(=O)COC(=O)C12CC3CC(CC(O)(C3)C1)C2,7%,1%,0%,4%,-7%,-8%
COc1ccc(OC)c(CCNC(=O)CCn2c(=O)c3cccn3c3cccnc32)c1,·,·,-2%,·,·,·
c1ccc(-c2noc(CC3CCCCC3)n2)nc1,·,?,9.5µM*,1.1µM*,-29%,3.5µM*
N#CC1=C2SC=C(c3ccc(Br)cc3)N2CCCC1=O,16µM*,19%,5.4µM*,1.6µM*,-10%,?
O=C1C(C=NCc2ccco2)=C(O)c2ccccc21,?,5.2µM*,6.7µM*,28%,-6%,21%
CCn1c(C)cc(/C=C2/NC(=O)N(c3ccccc3)C2=O)c1C,11µM*,?,7.6µM*,1.4µM*,-4%,3.2µM*
Cc1csc(NC(=O)c2ccc3c(=O)n4c(nc3c2)CCCCC4)n1,·,16%,8.5µM*,1.1µM*,-22%,3.5µM*
CS(=O)(=O)c1ccccc1-c1nnc(-c2ccc(Cl)cc2)o1,4%,13%,?,?,-4%,-4%
O=C(COC(=O)c1cccnc1SCC(=O)NCc1ccccc1)NCc1ccccc1,25%,4%,2.7µM*,11%,-9%,1%
COc1cc(NC(=O)c2cc3ccccc3o2)c(OC)cc1Br,-6%,7%,-12%,17%,6%,18%
CCOc1ccc(NC(=O)Cn2c(=O)n(CCC(=O)NCCc3ccccc3)c(=O)c3ccccc32)cc1,-6%,·,3%,·,·,·
COc1ccc(/C=C2\SC(=S)N(CCC(=O)Nc3ccc(C(=O)O)cc3)C2=O)cc1,·,?,3µM*,0%,-1%,12%
N#C/C(=C\c1ccc(-c2cc(Cl)ccc2Cl)o1)C(=O)Nc1ccccc1C(=O)O,-1%,·,4.3µM*,·,·,·
Cn1c(SCC(=O)NCC2CCCO2)ncc(C(=O)Nc2ccccc2)c1=O (stereo not given),·,?,?,2%,?,0%
COCCn1c(C)cc(C(=O)COC(=O)c2ccc(NC(=O)CC#N)cc2)c1C,11µM*,?,11µM*,2.2µM*,0%,2.8µM*
Cc1ccc(C2=Nc3ccccc3N=C(C(Cl)Cl)C2)cc1,-67%,?,9.5µM*,3.2µM*,-16%,3.2µM*
